Among the data in PubChem BioAssay (NCI) are growth inhibition values, retold here.

Assay [1] in a line: NCI Yeast Anticancer Drug Screen. Data for the rad50 strain (AID 155).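 Note: 0% = growth of vehicle-only cultures of the same strain.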 The conditions noted are these: S. cerevisiae rad50 strain growth inhibition; at 50.0 µM; hits give high values. The method in brief: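 Relative growth inhibition (compound vs vehicle) was measured in yeast with a defined repair-gene alteration.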
Assay [2] in a line: NCI Yeast Anticancer Drug Screen. Data for the mec2-1 strain (AID 157). Conditions: S. cerevisiae mec2-1 strain, at 50.0 µM, hits give high values. The method in brief: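 Vehicle-treated cultures served as reference for growth inhibition of compound-exposed mec2-1 yeast.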
The nature of assay [3]: NCI Yeast Anticancer Drug Screen. Data for the sgs1 mgt1 strain (AID 161).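 Note: 0% = growth of cultures given vehicle only.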 Conditions: S. cerevisiae sgs1 mgt1 strain, at 50.0 µM, hits give high values. The method in brief:
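Mutant yeast exposed to compound; growth scored against vehicle-only wells.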

A short description of assay [4]: NCI Yeast Anticancer Drug Screen. Data for the cln2 rad14 strain (AID 165).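 Note: 0% = growth equal to vehicle treated cultures.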 The conditions noted are these: S. cerevisiae cln2 rad14 strain, at 50.0 µM, hits give high values. The method in brief: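 Each compound was tested on cln2 rad14 yeast. Inhibition of growth was calculated against vehicle-exposed controls.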
Assay [5] can be described thus: NCI Yeast Anticancer Drug Screen. Data for the bub3 strain (AID 167). Conditions: S. cerevisiae bub3 mutant strain, at 50.0 µM, hits give high values. The method in brief: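 Screening used yeast with an engineered genetic alteration affecting cell cycle control. Compound-exposed cultures were compared with vehicle cultures, and reduced growth was taken as inhibition.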

Assay [6] is described as follows: NCI Yeast Anticancer Drug Screen. Data for the mlh1 rad18 strain (AID 175). Conditions: S. cerevisiae mlh1 rad18 strain growth inhibition; at 50.0 µM; hits give high values. The method in brief: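 Vehicle-treated cultures served as the reference for growth inhibition in a yeast strain carrying DNA damage repair alterations exposed to each compound.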

Structures are written as SMILES. The panel holds about 79,000 compounds, 15% with a hit somewhere; the sample as a whole holds those more often. Values without a mark were called inactive. Calls of active or inactive are those of the source. Cut-off read from the data, not from the text of the source: active = growth inhibition above about 70%; inactive = the rest.

For `COC(=O)c1cc2cccn2cn1`, the growth inhibition in assay [1] is -5.9%; in assay [2] it was -11.3%; in assay [3] it was -13.2%; in assay [4], -27.4%; in assay [5] it was -27.9%; in assay [6] it was -8.85%.

`COc1cc([N+](=O)[O-])ccc1NC(=O)c1cccc([N+](=O)[O-])c1C(=O)O`: the growth inhibition in assay [1] was 5%; in assay [2] it was 20.6%; in assay [3], 42.8%; in assay [4], -9.5%; in assay [5], -16.8%; in assay [6], 24.6%.

With `O=c1/c(=C/c2ccc(Cl)cc2Cl)sc2nc3ccccc3n12`, the growth inhibition in assay [1] was 4.1%; in assay [2] it was -23.4%; in assay [3], -0.15%; in assay [4], -12.8%; in assay [5], -22.5%; in assay [6], -7.45%.

In the case of `O=S(=O)(SC(S(=O)(=O)c1ccccc1)S(=O)(=O)c1ccccc1)c1ccccc1`, the growth inhibition in assay [1] was 13.2%; in assay [2], 9.35%; in assay [3], 39.4%; in assay [4] it was 1%; in assay [5], 72.6% (active); in assay [6] it was 39.2%.

On to `CNS(=O)(=O)c1ccc(Cl)cc1`, for which the growth inhibition in assay [1] was 29.9%; in assay [2] it was 11.7%; in assay [3], 13.9%; in assay [4] it was 13.3%; in assay [5], 5.9%; in assay [6], 20.1%.

As for `N=C(N)/N=C(/C=C/c1ccccc1)CC1OC(=O)c2ccccc21` (stereo not given), the growth inhibition in assay [1] was -6.95%; in assay [2] it was -10.7%; in assay [3], -22.6%; in assay [4], -2.85%; in assay [5] it was -28.8%; in assay [6] it was -24.3%.

On to `O=C(O)/C=C/C(=O)Nc1cc2c(cc1Br)-c1ccccc1C2O` (stereo not given), for which the growth inhibition is -2.75% in assay [1]; 12.5% in assay [2]; 14.3% in assay [3]; 14.1% in assay [4]; 1.25% in assay [5]; 34% in assay [6].

Regarding `CCN(CC)Cc1cc(OC)c(OC)c(OC)c1`, the growth inhibition in assay [1] is -8.3%; in assay [2] it was -14.5%; in assay [3], -6.6%; in assay [4], -50.9%; in assay [5], 7%; in assay [6], -18.1%.

For `O=C(Nc1cc(Cl)ccc1Cl)c1ccccc1Cl`, the growth inhibition was 2.9% in assay [1]; -6.7% in assay [2]; 14.8% in assay [3]; 8.85% in assay [4]; 19.9% in assay [5]; 20.5% in assay [6].

As for `COc1ccc(C(C#N)N2CCCN(C(C#N)c3ccc(OC)cc3)C2c2ccccc2)cc1` (stereo not given), the growth inhibition is -2.1% in assay [1]; 2.95% in assay [2]; -9.05% in assay [3]; -0.2% in assay [4]; -0.1% in assay [5]; 7.1% in assay [6].

Regarding `O=C(SCc1ccccc1)N(c1ccccc1)c1ccccc1`, the growth inhibition was -0.55% in assay [1]; 11.9% in assay [2]; 0% in assay [3]; 22.4% in assay [4]; 12.4% in assay [5]; 5.3% in assay [6].

Take `CC1=C(N2CCCCC2)S(=O)(=O)c2ccccc2C1`: the growth inhibition was 42.6% in assay [1]; 3.6% in assay [2]; 26.5% in assay [3]; -19.6% in assay [4]; 8.15% in assay [5]; 44% in assay [6].

For the compound `COc1ccc(Cc2coc3ccccc3c2=O)cc1`, the growth inhibition in assay [1] is 13.1%; in assay [2] it was 7.35%; in assay [3] it was 13.7%; in assay [4], 4.85%; in assay [5], 25.2%; in assay [6] it was 9.4%.

For the compound `CCC(C)(O)C#CC(C)(O)CC` (stereo not given), the growth inhibition in assay [1] was -0.1%; in assay [2] it was -0.95%; in assay [3], 11.8%; in assay [4], -63%; in assay [5] it was 9.8%; in assay [6], -40.8%.

In the case of `O=C1c2ccccc2CC12CCC1(CC2)OCCO1`, the growth inhibition was -14% in assay [1]; -1% in assay [2]; 3.55% in assay [3]; 26.6% in assay [4]; -12.5% in assay [5]; -23.6% in assay [6].

On to `COc1cccc(-c2cc(=O)c3cccc(CC(=O)O)c3o2)c1`, for which the growth inhibition is 5.9% in assay [1]; -4.9% in assay [2]; -11.6% in assay [3]; 2.85% in assay [4]; -2.35% in assay [5]; -30.9% in assay [6].

With `CC(=O)Nc1ccc(/C=C/C(=O)O)cc1`, the growth inhibition was -38.6% in assay [1]; -30.6% in assay [2]; -21.7% in assay [3]; -6.05% in assay [4]; -31.2% in assay [5]; -30.8% in assay [6].

Consider `O=C(O)c1cc(C(=O)O)cc(N(CCO)CCO)c1`, for which the growth inhibition is -19.1% in assay [1]; -6.45% in assay [2]; -6.8% in assay [3]; -17.6% in assay [4]; 21.8% in assay [5]; -14.2% in assay [6].

For `CCCCOC(=O)NC(=O)c1cc2ccc(N(CC)CC)cc2oc1=O`, the growth inhibition was -10.5% in assay [1]; 3.5% in assay [2]; 8.7% in assay [3]; 3.4% in assay [4]; 5.4% in assay [5]; 4.2% in assay [6].

With `CCOC(=O)c1ccc(NC(=O)Nc2ccc(OC)c([N+](=O)[O-])c2)cc1`, the growth inhibition in assay [1] was -5.9%; in assay [2], -3.6%; in assay [3], 12.5%; in assay [4] it was -15.7%; in assay [5] it was 17.8%; in assay [6], -5.2%.
